# Source: PubChem (several laboratories)
# A3A deaminase: blocks human APOBEC3A ssDNA deamination; P31941; recombinant A3A, FAM/TAMRA ssDNA deamination fluorescence; inhibition, % at 20 µM; 0.41% of 330,000 active; AID 493011;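 active means at least 40% inhibition at 20 µM here, with at most 30% in a related deaminase screen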;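 further: plate controls were A3A with DMSO for no effect and wells lacking A3A enzyme for full effect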
# Target sequence (P31941 whole entry, looked up): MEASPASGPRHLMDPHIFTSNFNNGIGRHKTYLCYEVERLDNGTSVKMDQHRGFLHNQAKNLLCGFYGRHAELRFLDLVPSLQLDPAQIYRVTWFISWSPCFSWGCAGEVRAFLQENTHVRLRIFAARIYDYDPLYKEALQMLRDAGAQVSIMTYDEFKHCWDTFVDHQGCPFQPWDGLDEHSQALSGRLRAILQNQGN
# rCAG RNA binder: binds r(CAG) RNA repeats. r(CAG) RNA repeat, TO-PRO-1 dye displacement fluorescence. inhibition, % at 3 µM. 1.3% of 370,000 active. AID 651821;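 active means inhibition above the plate cutoff, the mean of all test compounds on that plate plus 3 SD, cut at about 35% in these data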;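 further: 0% = DMSO alone and 100% = 100 µM mitoxantrone as full dye displacement; higher means more dye released from RNA so lower well fluorescence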
# ALR inh: inhibitors of human sulfhydryl oxidase ALR; P55789; purified ALR, DTT oxidation, H2O2 HRP-luminol luminescence; inhibition, % (test concentration not listed); 3.8% of 290,000 active;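 active means mean replicate inhibition above about 79%, with every replicate also reaching it, limit read from the data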
# Target sequence (P55789 whole entry, looked up): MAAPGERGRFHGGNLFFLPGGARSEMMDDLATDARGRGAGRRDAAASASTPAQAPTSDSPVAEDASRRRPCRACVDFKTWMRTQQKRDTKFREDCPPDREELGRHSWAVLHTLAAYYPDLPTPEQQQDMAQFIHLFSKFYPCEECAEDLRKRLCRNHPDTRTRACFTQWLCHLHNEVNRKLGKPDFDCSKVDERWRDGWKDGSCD
# PHOSPHO1 block: inhibitors of human PHOSPHO1 phosphatase; Q8TCT1; recombinant PHOSPHO1, absorbance phosphatase assay; inhibition, % at 13.3 µM; 1.1% of 290,000 active; in the data active means inhibition above about 60%
# Target sequence (Q8TCT1 whole entry, looked up): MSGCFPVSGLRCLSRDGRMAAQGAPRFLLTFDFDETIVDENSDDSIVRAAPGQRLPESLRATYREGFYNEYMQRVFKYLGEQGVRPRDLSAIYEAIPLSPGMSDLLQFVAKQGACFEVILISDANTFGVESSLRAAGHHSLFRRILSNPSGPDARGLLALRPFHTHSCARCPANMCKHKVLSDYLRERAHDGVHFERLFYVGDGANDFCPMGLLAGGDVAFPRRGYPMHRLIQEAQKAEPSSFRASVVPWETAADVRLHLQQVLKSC
# aDG glyco act: alpha-DG glycosylation activation; Pro5-aDG cells, alpha-DG glycosylation AlphaScreen (IIH6); 0% Pro5, 100% B10-LARGE cell signal; activation, % at 10 µM; 0.22% of 360,000 active; AID 624168;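 active means activation of at least 8% versus controls, or a plate z-score of at least 8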;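 further: Pro5 are CHO cells carrying HIG-tagged alpha-DG that lacks glycosylation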
# APOBEC3G inh: inhibitors of human APOBEC3G DNA deaminase; 0.28% of 330,000 active; AID 493012; inhibition, % at 20 µM; recombinant A3G, ssDNA deamination FAM/TAMRA fluorescence; Q9HC16;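 active means inhibition of at least 40% at 20 µM, with no more than 30% in the related APOBEC3A deaminase screen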;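 further: plate controls were DMSO wells with A3G for no effect and wells lacking A3G enzyme for full effect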
# Active calls of the source: *; . = no result shown. An excerpt weighted towards active compounds, which were near 5.4% of everything screened.
SMILES,A3A deaminase,rCAG RNA binder,ALR inh,PHOSPHO1 block,aDG glyco act,APOBEC3G inh
Cc1ccc(-c2csc(NC(=O)CN3CC(C)OC(C)C3)n2)cc1 (centres undefined),-7.0,-3.0,98.2*,29.1,0.5,-0.1
O=C(Nc1ccc(F)cc1)Nc1ccc(N2CCCC2)c(S(=O)(=O)Nc2ccccc2Cl)c1,-0.5,37.0*,-17.3,-7.8,1.2,0.9
Cc1ccc(NC2CCCN(C(=O)c3ccoc3)C2)cc1C (centres undefined),-5.7,-5.3,99.3*,-5.0,-0.2,-4.8
Cc1ccc(NC2CCCN(C(=O)c3ccoc3C)C2)cc1C (centres undefined),-5.4,-4.3,98.3*,21.8,-0.2,-8.2
O=C(CN1CCN(c2ccccc2O)CC1)Nc1ccc2c(c1)OCCCO2,-4.0,2.8,99.6*,.,-0.1,-5.2
COc1ccc(-c2[nH]c(-c3ccccc3)nc2SCC(=O)NCc2ccco2)cc1OC,-3.7,7.0,72.1,-9.2,-0.2,-5.8
COCCNC(=O)COCc1cc(-c2ccc3c(c2)OCO3)on1,-0.3,-2.4,6.6,29.2,0.0,-4.7
CCc1nc(SCC(=O)c2ccc(C)c(C)c2)n[nH]1,-1.4,-0.2,93.1*,99.0*,0.0,-8.8
CCCCSc1nnc(-c2ccccc2N)c(=O)[nH]1,-1.9,6.0,-1.0,90.3*,0.0,-5.8
C=CC[n+]1c(-c2ccc(C)cc2)csc1Nc1c(C)n(C)n(-c2ccccc2)c1=O,-0.6,-11.7,98.7*,47.6,-0.3,-4.4
O=C(O)C1C(c2ccccc2)C(C(=O)Oc2ccc(O)cc2)C1c1ccccc1 (centres undefined),0.3,16.3,94.4*,10.5,0.6,-5.1
CN(c1ccccc1)S(=O)(=O)c1cccc(C(=O)NCC(c2cccs2)N2CCOCC2)c1 (centres undefined),.,2.7,.,.,-0.2,.
Cc1noc(C)c1COC(=O)c1ccc2c(c1)S(=O)(=O)c1ccccc1C2=O,-1.3,0.7,-10.2,81.7*,-0.1,-5.0
COC(=O)CSc1nc2nc(C)c(Br)cc2[nH]1,-1.4,3.9,72.3,73.3*,-0.3,-9.3
O=C(Nc1ccc(Cl)c(Cl)c1)Nc1ccc(N2CCCC2)c(S(=O)(=O)Nc2ccccc2Cl)c1,2.4,33.1,-1.0,-2.4,-0.6,-10.0
Cc1c(NC(C)c2cc(Cl)ccc2O)c(=O)n(-c2ccccc2)n1C (centres undefined),-0.8,-2.5,90.8*,9.2,0.3,-0.6
O=C(CSCc1cc(=O)n2ccsc2n1)Nc1ccccc1,-6.0,1.6,98.9*,18.3,-0.1,-1.0
C=CCNC(=O)CSc1nc2c(c(=O)[nH]1)CCCC2,.,3.5,.,.,.,.
CCCCN1C(=O)C(=O)N(CC(=O)N2N=C3/C(=C/c4ccco4)CCCC3C2c2ccco2)C1=O (centres undefined),3.1,2.1,-1.1,62.2*,0.3,-3.4
C=CCn1c(CCSCc2ccccc2)n[nH]c1=S,18.1,-2.9,94.4*,-41.0,0.1,32.0
O=C(N[C@H](Cc1ccccc1)C(=O)O)[C@H]1O[C@@H](n2ccc(=O)[nH]c2=O)[C@H](O)[C@@H]1O,.,-1.7,.,.,.,.
Cc1noc(C)c1COC(=O)CCOc1ccccc1,-2.5,-5.2,3.0,2.8,-0.3,-5.2
CSc1nncc(/C(C)=N\Nc2cccc(C)c2)n1,-21.2,4.8,16.4,-26.5,0.1,38.2
CC(=O)Nc1sc(N/N=C\c2cccc(Cl)c2)nc1-c1cccs1,-1.8,14.4,-2.6,-20.1,0.0,0.8
Cc1ccc(-c2cc(C(=O)NN=Cc3ccc(-c4ccccc4)cc3)[nH]n2)cc1,.,10.0,.,.,.,.
SMILES,A3A deaminase,rCAG RNA binder,ALR inh,PHOSPHO1 block,aDG glyco act,APOBEC3G inh
O=C(NC1CCCCN(Cc2cccc(C(F)(F)F)c2)C1=O)c1ccc(Cl)cc1 (centres undefined),.,-0.2,.,.,.,.
CC(C)c1nc(SCC(=O)Nc2ccc(C(=O)O)cc2)c2c3c(sc2n1)CCCC3,-3.5,3.9,99.2*,27.9,0.0,-9.8
Cc1cc(C)c2c(c1)-c1cc(C)nn1C(c1ccc3c(c1)OCO3)N2 (centres undefined),-0.7,0.9,11.4,23.4,0.0,-6.4
O=c1[nH]c2ccccc2nc1Cc1ccc([N+](=O)[O-])cc1,-2.1,5.7,95.4*,20.0,0.2,-6.6
C=CCn1c(SCC(=O)OC(C)C)nnc1-c1ccc(C)cc1,.,-3.0,.,.,.,.
Cc1ccc(Oc2nn[nH]n2)cc1,4.3,-3.0,-4.1,4.1,-0.1,1.5
CC(=O)Nc1cccc(NC(=O)CSc2nc(=O)n(Cc3ccncc3)c3c2CCC3)c1,-1.3,0.2,98.9*,.,-0.1,-2.2
CCOC(=O)N1CCN(c2c(NCCN(C)Cc3ccccc3)c(=O)c2=O)CC1,0.3,0.9,-20.9,6.3,-0.2,-4.4
COC(=O)[C@]1(CC(C)C)NC=C(C(=O)c2ccccc2)[C@@H]1c1cccc(C(F)(F)F)c1,.,0.7,.,.,.,.
O=Cc1c(N2CCN(c3ccccc3)CC2)nc2ccccn2c1=O,0.5,-5.5,98.6*,25.6,0.0,-4.3
COC(=O)Cn1c(O)c(N=NC(=O)CNC(=O)c2ccncc2)c2ccccc21,0.5,5.3,-2.2,64.0*,0.9,-0.8
CCCCNC1=CC(=O)C(=O)c2ccccc21,1.0,0.2,-29.7,60.2*,6.9*,1.7
C=CCn1c(CCNC(=O)c2cccs2)nnc1SCC(=O)c1ccc(Cl)cc1,1.2,6.3,.,12.5,0.2,-0.8
O=C(NCCc1ccccc1)C1CC(=O)N(CCc2ccccc2)C1 (centres undefined),0.2,-4.9,-11.7,6.9,-0.1,-2.2
COc1ccc(-c2nc(SC(C)C(=O)Nc3ccc(NC(C)=O)cc3)n[nH]2)cc1 (centres undefined),-3.8,0.9,98.3*,.,0.0,-11.3
CCC(C)N(C(=O)CSc1ccc(NC(C)=O)cc1)C1CCS(=O)(=O)C1 (centres undefined),0.2,-4.3,88.4*,-7.1,0.2,-8.3
COC(=O)c1cc2c(c3c4cc(C)ccc4n(S(=O)(=O)c4cccc(C)c4)c13)C(=O)N(Cc1ccc(C(F)(F)F)cc1)C2,.,11.8,.,.,.,.
CN(C)CCCN1CC(=O)N2CCc3ccc(Br)cc3C2CC1=O (centres undefined),.,0.6,.,.,.,.
CCCn1c(/C=C/c2ccccc2)nc2ccccc21,-1.9,-3.5,1.4,-15.0,0.1,-4.4
Cc1ccc(-n2c(SCC(=O)Nc3cccc4ccccc34)nnc2-c2ccccc2)cc1,.,3.6,.,.,.,.
O=C(NCC1CCCO1)c1cc([N+](=O)[O-])ccc1Cl (centres undefined),-1.2,-0.5,95.4*,-5.3,0.0,-2.9
O=C(N/N=C/c1ccc(O)cc1)c1csc2c1CCCC2,2.0,2.3,98.7*,8.6,-0.5,-6.8
CC(=O)Nc1ccc(S(=O)(=O)N2CCNC(=O)C2)cc1,-2.9,1.4,-3.0,.,0.4,-2.5
CCCCCSc1nnc(-c2cc(Br)ccc2N)c(=O)[nH]1,-2.1,14.6,.,95.3*,0.6,-1.4
Cc1ccc(C(=O)C2CCN(CC(=O)Nc3ccc(N(C)C)cc3)CC2)cc1,2.0,1.0,98.1*,31.4,0.0,-4.6
CN(C)c1ccc(/C=N/NC(=O)c2ccco2)cc1,-1.4,0.7,98.6*,9.1,-0.3,-0.8
